Screening results deposited in PubChem BioAssay by several laboratories.
Shown are actives, neighbours in structure and some others; about 4% of the full set was active somewhere.
Mtb UGM inh = M. tuberculosis UGM enzyme inhibitors, primary screen, biochemical, fluorescence polarization, single point; actives 0.06% (n = 320,000); inhibition, % at 10 µM; purified UGM, fluorescence polarization probe displacement; UDP-galactopyranose mutase (Mycobacterium tuberculosis (strain ATCC 25618 / H37Rv)), …; in the data active means inhibition above about 10%, passing the limit was not always enough
Mtb FBA inh = Mtb FBA enzyme inhibitors, primary screen, biochemical, fluorescence, strain H37Rv. purified M. tuberculosis FBA, fluorescence read-out. actives 2.3% (n = 360,000). inhibition, % at 1 µM
Mtb betalactam = beta-lactam sensitization of Mtb H37Rv, H37Rv; M. tuberculosis H37Rv growth with meropenem, percent inhibition; inhibition, % at 25 µM; actives 0.27% (n = 330,000); AID 434955, 2010; call rule not given here;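 further: growth measured after seven days incubation then overnight dye step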
Rv3671c inh = Rv3671c serine protease inhibitors, primary screen, biochemical, fluorescence polarization, M. tuberculosis H37Rv; P9WHR9; inhibition, % at 5.96 µM; actives 0.048% (n = 320,000); AID 2606, 2010; in the data active means inhibition above about 38%;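 further: extracellular domain of Rv3671c used as enzyme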
Target sequence (P9WHR9 whole entry, looked up, the tested form may be a part): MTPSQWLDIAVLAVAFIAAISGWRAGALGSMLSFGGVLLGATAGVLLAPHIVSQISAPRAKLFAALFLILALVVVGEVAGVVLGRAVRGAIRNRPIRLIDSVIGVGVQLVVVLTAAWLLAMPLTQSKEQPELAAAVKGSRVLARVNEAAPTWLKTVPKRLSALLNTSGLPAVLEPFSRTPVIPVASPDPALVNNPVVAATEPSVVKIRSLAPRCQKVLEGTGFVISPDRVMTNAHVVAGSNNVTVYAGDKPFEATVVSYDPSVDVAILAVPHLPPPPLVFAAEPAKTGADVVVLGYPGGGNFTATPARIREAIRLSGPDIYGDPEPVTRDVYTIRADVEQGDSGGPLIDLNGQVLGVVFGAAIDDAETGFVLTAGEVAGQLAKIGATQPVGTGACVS
GDH-TPI counter-1 = GDH-TPI coupling enzyme inhibitors, primary screen, artefact control for M. tuberculosis FBA inhibitor project, biochemical, absorbance, full deck | AID 588335, 2011 | actives 1.2% (n = 360,000) | GDH-TPI coupled enzyme counterscreen, NADH absorbance | inhibition, % at 4.8 µM; in the data active means inhibition above about 30%
RecA intein inh = Mtb RecA intein splicing inhibitors, primary screen, biochemical, fluorescence, HTS; Protein RecA (Mycobacterium tuberculosis (strain ATCC 25618 / H37Rv)), P9WHJ3; cell-free RecA intein splicing; inhibition, % (test concentration not listed); actives 0.75% (n = 290,000); AID 2221, 2009; in the data active means inhibition above about 30%
Mtb FBA confirm = M. tuberculosis aldolase blockers, biochemical, fluorescence, strain H37Rv, confirmation | shares compounds with Mtb FBA inh | purified M. tuberculosis FBA, fluorescence read-out | inhibition, % at 1 µM | actives 78% (n = 5,600) | AID 651616, 2012
GDH-TPI counter-2 = GDH-TPI coupling enzyme inhibitors, artefact control for M. tuberculosis FBA inhibitor project, biochemical, fluorescence, high throughput; actives 81% (n = 5,600); shares compounds with Mtb FBA inh; inhibition, % at 1 µM; GDH-TPI coupled enzyme counterscreen; in the data active means inhibition above about 10%
GDH-TPI DR = GDH-TPI coupling enzyme inhibitors, dose response, artefact control for M. tuberculosis FBA inhibitor project, biochemical, fluorescence, IC50; shares compounds with Mtb FBA inh; GDH-TPI coupled enzyme assay, artifact counterscreen; IC50, µM; actives 79% (n = 170); AID 652145, 2013; call rule not given here
Large screens that a line does not name were inactive (follow-up assays come after a bar, where shown). Unless noted, no stated cut-off is given here; in the data, active means inhibition above about 27%; inactive means the rest.

CNc1cncc(-c2ccc(OC)c(OC)c2)n1	Mtb FBA inh 58 (no result: Mtb UGM inh, Mtb betalactam, Rv3671c inh, RecA intein inh) | Mtb FBA confirm 78 | GDH-TPI counter-2 63
CSc1nnc(-c2ccc(S(=O)(=O)N3CCCC3)cc2)n1C	Mtb FBA inh 47 | Mtb FBA confirm 92 | GDH-TPI counter-2 71
CC(=O)N1CCC2(CC1)CC(=O)c1cc(OCC(=O)N3CCOCC3)ccc1O2	Mtb FBA inh 69.7 | Mtb FBA confirm 66.8 | GDH-TPI counter-2 67.0
CCOc1ccc(Cl)cc1CSc1n[nH]c(CC)n1	Mtb FBA inh 34.5 | Mtb FBA confirm inactive | GDH-TPI counter-2 inactive
CN1CCN(C(=O)c2ccc(-c3cccs3)s2)CC1	Mtb FBA inh 49.6 | Mtb FBA confirm inactive | GDH-TPI counter-2 18.4
Cc1cc(C)n2cc(COc3ccccc3)nc2n1	Mtb FBA inh 70.6 | Mtb FBA confirm 83.0 | GDH-TPI counter-2 60.9
CCNC(=S)Nc1ccc(NC(=O)c2ccccc2O)cc1	none
CCCc1cc(=O)oc2cc(OCc3ccc(C(=O)O)o3)ccc12	Mtb FBA inh 36 | Mtb FBA confirm inactive | GDH-TPI counter-2 inactive | GDH-TPI DR 4.8
CCNC(=O)NC(=O)C(C)OC(=O)c1oc2ccc(OC)cc2c1C (configuration not stated)	Mtb FBA inh 44 | Mtb FBA confirm inactive | GDH-TPI counter-2 inactive
O=C(Nc1cccc(C(=O)NC2CCCCC2)c1)c1ccccc1	none
COc1ccc(-c2cc(C(=O)OCC(=O)N3CCOCC3)c3ccccc3n2)cc1	none (no result: RecA intein inh)
CNc1cncc(-c2ccccc2NC(C)=O)n1	none (no result: Mtb UGM inh, Mtb betalactam, Rv3671c inh, RecA intein inh)
O=C(COc1ccc2ccc(=O)oc2c1)Nc1ccc(N2CCCCC2)cc1	Mtb FBA inh 41 (no result: RecA intein inh) | Mtb FBA confirm active | GDH-TPI counter-2 152
O=[N+]([O-])c1ccc(-c2csc(NN=C3CCCC3)n2)cc1	none
O=C(Cc1ccccc1[N+](=O)[O-])NCCSCc1c(F)cccc1Cl	none
Cc1occc1C(=O)N/N=C/C(Br)=C/c1ccccc1	none
Oc1cccc2c(NC(=S)Nc3ccc(SC(F)F)cc3)cccc12	Mtb FBA inh 30 | Mtb FBA confirm active | GDH-TPI counter-2 active
CCOc1ccc2oc(C(=O)OC(C(=O)NC(N)=O)C(C)C)c(C)c2c1 (configuration not stated)	Mtb FBA inh 40 | Mtb FBA confirm active | GDH-TPI counter-2 active
Cc1nc(Cn2c3ccc(NC(=S)NC4CCCCC4)cc3c(=O)n2C)cs1	Mtb FBA inh 28 (no result: Mtb UGM inh, Mtb betalactam, Rv3671c inh, RecA intein inh) | Mtb FBA confirm 73 | GDH-TPI counter-2 49
CCC(=O)NC(c1cccs1)c1cc(Cl)c2ccccc2c1O (configuration not stated)	Mtb FBA inh 39 (no result: RecA intein inh) | Mtb FBA confirm 116 | GDH-TPI counter-2 80
c1ccc(-c2ccc(-c3ccccc3)[nH]2)cc1	Mtb FBA inh 64 (no result: Mtb UGM inh, Mtb betalactam, Rv3671c inh, RecA intein inh) | Mtb FBA confirm 178 | GDH-TPI counter-2 163
CC1(C)CC(=O)C2=C(C1)NC(Nc1nc3ccccc3o1)=NC21CCCC1	none
CC1CCN(C(=O)COC(=O)c2cc(Cl)cc(Cl)c2N)CC1	Mtb FBA inh 81 | Mtb FBA confirm 110 | GDH-TPI counter-2 90
Nc1ccccc1C(=O)NCCCN1CCN(c2cccc(Cl)c2)CC1	Mtb FBA inh 54.1 | Mtb FBA confirm 68.7 | GDH-TPI counter-2 71.7
CCOc1cc(C(=O)OCc2cc(=O)n3c(C)csc3n2)ccc1OC	none (no result: RecA intein inh)
Brc1ccc(OCc2cn3ccccc3n2)cc1	none
NNC(=S)NC1CC2CC1C1C=CCC21 (configuration not stated)	none (no result: Mtb betalactam)
Cc1cc(N2CCN(C)CC2)nc2ccc(NC(=O)CCC(=O)NCCC3=CCCCC3)cc12	none (no result: RecA intein inh)
COc1ccc(N2C(=O)c3ccccc3NC23CCCCC3)cc1	Mtb FBA inh 37 | Mtb FBA confirm 111 | GDH-TPI counter-2 109
CCOC(=O)C/C(C)=N\Nc1nc(-c2ccccc2)cs1	Mtb FBA inh 68.9 | Mtb FBA confirm 53.9 | GDH-TPI counter-2 42.0
O=C(NNc1c(F)c(F)cc(F)c1F)c1cc2ccccc2oc1=O	none
CCCCN(C)C(=O)c1cc2cc3ccc(OC)cc3nc2o1	Mtb FBA inh 78.0 | Mtb FBA confirm inactive | GDH-TPI counter-2 inactive
COc1cc(OC)cc(-c2c(-c3cccs3)c3cc(-c4ccc5[nH]ccc5c4)ccc3n2C)c1	Mtb FBA inh 35 (no result: RecA intein inh) | Mtb FBA confirm 97 | GDH-TPI counter-2 66
N=c1oc2ccccc2cc1C(=O)Nc1cccc(F)c1	none
OC1c2c(F)cccc2N=C2CCCCCN21 (configuration not stated)	Mtb FBA inh 48 (no result: Mtb UGM inh, Mtb betalactam, Rv3671c inh, RecA intein inh) | Mtb FBA confirm 141 | GDH-TPI counter-2 138
CCCCC[C@H]1CN(CCc2ccccc2)C(=O)[C@@H]1CC(=O)NCc1ccc(OC)cc1	none
c1ccc2c(c1)[nH]c1c(N3CCOCC3)ncnc12	none
Cc1cc(OCC(=O)N2CCC(C(=O)O)CC2)c2c3c(c(=O)oc2c1)CCCC3	Mtb FBA inh 77 (no result: RecA intein inh) | Mtb FBA confirm 131 | GDH-TPI counter-2 82
Cc1cc(OCC(=O)N2CCC(C(=O)O)CC2)c2c(C)c(C)c(=O)oc2c1	Mtb FBA inh 87 | Mtb FBA confirm inactive | GDH-TPI counter-2 inactive
COC(=O)c1ccc(N2C(=O)C3CC=CC(C)C3C2=O)cc1 (configuration not stated)	none
O=c1cc(C(F)F)oc2c1ccc1ccccc12	Mtb FBA inh 31 | Mtb FBA confirm 59 | GDH-TPI counter-2 46
COC(=O)c1cc(S(=O)(=O)N2CCC(C)CC2)cn1C	none
Nc1ncccc1C(=O)OCC(=O)N1CCN(S(=O)(=O)c2ccc(Cl)cc2)CC1	Mtb FBA inh 62.5 (no result: RecA intein inh) | Mtb FBA confirm inactive | GDH-TPI counter-2 inactive
CCOC(=O)CCc1c(C)nc2cc(-c3ccc(F)cc3)[nH]n2c1=O	none
